Screening results (PubChem)
BaF3 parental – parental Ba/F3 cell viability inhibition, counter-screen for JAK2V617F inhibitor project, murine pro-B, CellTiter-Glo luminescence; CellTiter-Glo ATP luminescence; inhibition, % at 5.6 µM; 220,000 tested, 1.1% active; AID 1486, 2009;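 active = inhibition above a per-campaign cutoff, the mean inhibition of all tested compounds plus 3 SD, cut at about 27% in these data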;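 note: 0% = DMSO wells and 100% = JAK Inhibitor I control wells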
Ba/F3 V617F tox – reduced viability of JAK2V617F-dependent Ba/F3 cells, primary screen, JAK2V617F inhibitor project, cell-based, Ba/F3 EpoR-JAK2V617F, luminescence; ATP luminescence; inhibition, % at 5.6 µM; 220,000 tested, 1.1% active; AID 1446, 2008;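 active = inhibition above the campaign mean plus 3 SD over all tested compounds, cut at about 24% in these data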;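 note: cytokine-independent growth of Ba/F3 cells driven by EpoR plus mutant JAK2; 0% = DMSO-treated cells and 100% = JAK inhibitor I control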
KLF5 inh – KLF5 expression inhibitors, primary screen, DLD-1 cells, luminescence; DLD-1 KLF5 promoter-luciferase reporter; inhibition, % at 5 µM; 290,000 tested, 0.23% active; AID 1700, 2009;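 active = inhibition above a per-plate limit of that plate's mean compound inhibition plus 3 SD, cut at about 60% in these data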;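 note: 0% = DMSO wells and 100% = LY294002 at 200 µM; higher means less KLF5 promoter-driven luciferase light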
aSyn UTR inh – MLPCN primary screen, SNCA 5' untranslated region; inhibition, % (tested at 7.5 µM); alpha-synuclein 5'UTR reporter, inhibitor activity; 300,000 tested, 0.82% active; in the data active = inhibition above about 60%; inconclusive = no clear call, values can overlap the other calls;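 note: H4 neuroglioblastoma cells stably carrying SNCA 5'UTR luciferase fusion; 0% = DMSO wells and 100% = positive control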
IEC-6 tox – cytotoxicity in IEC-6 intestinal epithelial cells, primary screen, cytotoxicity control for KLF5 inhibitor project, cell-based, luminescence; IEC-6 cytotoxicity, luminescence viability; inhibition, % at 5 µM; 290,000 tested, 0.78% active;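 note: 0% = plate median of test compound wells and 100% = cytotoxic reference compound wells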
APP 5UTR inh – inhibitors of APP translation via 5'UTR reporter, primary screen, APP 5'UTR luciferase, SH-SY5Y cells | AID 1285, 2008 | inhibition, % at 2 µM | SH-SY5Y APP 5'UTR-luciferase reporter, luminescence | 190,000 tested, 0.82% active;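 active = inhibition above a set limit, derived from the sample mean plus 3 SD, cut at about 45% in these data; inconclusive = one replicate passes the limit while the other fails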
IEC-6 tox confirm – cytotoxic compounds in IEC-6 epithelial cells, confirmation, cytotoxicity control, cell-based, luminescence; shares compounds with IEC-6 tox; IEC-6 rat intestinal epithelial viability; inhibition, % at 5 µM; 1,900 tested, 63% active;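 note: 0% = vehicle and 100% = reference cytotoxic drug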
* marks the source's active call; other numbers are inactive results; ? = inconclusive; . = not tested or not shown. Compounds with a hit are over-represented: about 2.2% of the library has one in this group of screens. Cut-off read from the data, not from the text of the source, unless noted: active = inhibition above about 22%; inactive = the rest.

SMILES	BaF3 parental	Ba/F3 V617F tox	KLF5 inh	aSyn UTR inh	IEC-6 tox	APP 5UTR inh	IEC-6 tox confirm
CC(=O)N(/N=C/c1ccc([N+](=O)[O-])o1)c1nc2ccccc2c(=O)n1-c1ccccc1	4	5	14	-61	55*	.	8
Cc1ccc(O)c(/C=N/NC(=O)c2[nH]ncc2Br)c1	6	-1	-52	-113	4	2	.
Cc1cc(C(=O)NC2CCCc3c2cnn3-c2ccc(C)c(C)c2)nc(C)n1 (configuration not stated)	.	.	-1	-2	3	.	.
CCn1c(SCC#N)nc2ccccc2c1=O	-2	0	-12	8	6	.	.
CC(C)CC(NC(=O)C1CCCCC1)C(=O)N1CCN(c2ccccn2)CC1 (configuration not stated)	2	-6	-64	5	-3	-12	.
Cc1ccc(NC(=O)CCc2c[nH]c3ccccc23)nc1	.	.	51	2	70*	.	42*
Oc1ccc(CN2CCN(Cc3ccccc3)CC2)c2cccnc12	2	-2	12	-10	6	-12	.
O=C(Cc1ccc(-n2cccc2)cc1)NCc1cccs1	79*	83*	43	40	73*	94*	59*
CN1CCc2nc(NC(=O)COc3ccc4ccccc4c3)sc2C1	8	9	-14	-6	38*	8	18
CCOc1ccc(S(=O)(=O)NCc2ccccn2)cc1NC(=O)c1ccccc1	.	.	.	37	.	.	.
CSc1nnc(NC(=O)c2nc(S(=O)(=O)Cc3ccccc3)ncc2Cl)s1	.	.	20	-35	34*	.	9
O=C(Nc1ncccn1)C12CC3CC(CC(C3)C1)C2	1	-5	1	-11	4	.	.
O=C(CCn1c(=S)oc2ccccc21)NC1CCCCCC1	-4	0	-3	5	-2	.	.
COc1ccc2c(n1)Sc1nc3ccccc3nc1N2	1	-2	-122	-136	7	.	.
CCCCCCOc1ccc(C(=O)NCCCn2ccnc2)cc1	6	2	-42	-38	2	-20	.
Cc1ccccc1Cn1c(NC2CCCC2)nc2c1c(=O)[nH]c(=O)n2C	.	.	-13	20	10	.	.
CCOC(=O)N1CCc2c(sc3c2c(=O)n(-c2ccc(CC)cc2)c(=O)n3CC(=O)NCC2CCCO2)C1 (configuration not stated)	.	.	-2	30	26*	.	8
C=CCON1C(=O)C(=O)N(OCC=C)[C@H]2CCCC[C@H]21	1	-4	-2	20	-4	.	.
NNC(=O)/C(=C\c1ccco1)NC(=O)c1ccco1	.	.	16	-11	70*	.	7
O=C(NCCCO)c1cc2ccccc2[nH]1	5	6	-2	-9	-2	-11	.
CCCCc1ccc(NC(=O)Nc2cnccn2)cc1	.	.	-24	-98	45*	.	23*
O=C(c1ccc2c(c1)OCO2)N1CCCc2ccccc21	8	7	6	-4	7	-26	.
CCN1CCc2c(sc(NC(=O)c3ccc4ccccc4c3)c2C(N)=O)C1	.	.	-22	-194	45*	.	8
CCOc1ccc(S(=O)(=O)NCc2cccnc2)cc1NC(=O)c1ccccc1F	.	.	26	-43	33*	.	7
CC(=O)Oc1ccc(C2=NN(c3ccccc3)C(c3ccccc3)C2)cc1 (configuration not stated)	.	.	-13	-30	-3	.	.
COc1cc(/C=C2\N=C(c3ccccc3)NNC2=O)cc(OC)c1OC	79*	72*	44	52	59*	.	53*
CCCNS(=O)(=O)c1cccc(C(=O)OCc2cc(=O)oc3cc(OC)ccc23)c1	.	.	43	-97	62*	.	16
